SMILES strings stand for the structures. Results filed as inconclusive are left out. Calls of active or inactive are those of the source. Unless noted, the call rests on the fitted dose curve; in most records, active means well fitted curve in the direction sought with a large enough effect in the repeat runs; inconclusive means weak or mixed curves; inactive means no such curve, though single readings can be large; an effect the other way counts as inactive or inconclusive.

The nature of experiment [1]: qHTS assay to identify small molecule antagonists of the estrogen receptor alpha (ER-alpha) signaling pathway using the BG1 cell line in the presence of 0.1 nM 17-beta-estradiol - cell viability counter screen (AID 1259241). Further: nearly all actives have a fitted effect of over 40% in size. Further: potency means the concentration at half of the fitted maximal effect. A digest of the protocol: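 VM7Luc4E2 cells (endogenous full-length ER-alpha, 4xERE-luciferase), cultured 5 days in charcoal-stripped serum, exposed to compounds with 0.1 nM 17beta-estradiol (final) for 22 hr at 37C. Viability read in same wells as live-cell protease fluorescence after 30 min.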
On the technique in general: Quantitative high-throughput screening tests each substance at several concentrations.

Experiment [2] can be described thus: qHTS assay to identify small molecule antagonists of the androgen receptor (AR) signaling pathway using the MDA cell line in the presence of 0.5 nM R1881 - cell viability counter screen (AID 1259242). Further: nearly all actives have a fitted effect of over 45% in size. Further: potency means the concentration at half of the fitted maximal effect. In a few lines:
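Human breast carcinoma MDA-kb2 cells, cultured without CO2, receive compounds alongside 0.5 nM (final) R1881 agonist. After 16 hr at 37C, viability is taken as live-cell protease signal.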

The target of experiment [3] is Androgen receptor (Homo sapiens) (UniProt P10275). In words: qHTS assay to identify small molecule antagonists of the androgen receptor (AR) signaling pathway using the MDA cell line in the presence of 0.5 nM R1881 (AID 1259243). Further: nearly all actives have a fitted effect of over 50% in size. Further: potency means the concentration at half of the fitted maximal effect. A digest of the protocol:
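Cells: MDA-kb2 (MMTV-luc). Stimulus: 0.5 nM R1881. Time: 16 hr, 37C, no CO2. Detection: ONE-Glo luminescence after 30 min at RT.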

The target in experiment [4] is Estrogen receptor (Homo sapiens) (UniProt P03372). Briefly: qHTS assay to identify small molecule antagonists of the estrogen receptor alpha (ER-alpha) signaling pathway using the BG1 cell line in the presence of 0.1 nM 17-beta-estradiol (AID 1259244). Further: nearly all actives have a fitted effect of over 50% in size. Further: potency means the concentration at half of the fitted maximal effect. A digest of the protocol: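 Seeding of stripped-serum-adapted VM7Luc4E2 cells, 24 h attachment, compound transfer, then 0.1 nM final 17beta-estradiol; after 22 h incubation, ONE-Glo reagent and luminescence reading.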
Estrogen receptor (Homo sapiens), sequence (P03372 whole entry, looked up): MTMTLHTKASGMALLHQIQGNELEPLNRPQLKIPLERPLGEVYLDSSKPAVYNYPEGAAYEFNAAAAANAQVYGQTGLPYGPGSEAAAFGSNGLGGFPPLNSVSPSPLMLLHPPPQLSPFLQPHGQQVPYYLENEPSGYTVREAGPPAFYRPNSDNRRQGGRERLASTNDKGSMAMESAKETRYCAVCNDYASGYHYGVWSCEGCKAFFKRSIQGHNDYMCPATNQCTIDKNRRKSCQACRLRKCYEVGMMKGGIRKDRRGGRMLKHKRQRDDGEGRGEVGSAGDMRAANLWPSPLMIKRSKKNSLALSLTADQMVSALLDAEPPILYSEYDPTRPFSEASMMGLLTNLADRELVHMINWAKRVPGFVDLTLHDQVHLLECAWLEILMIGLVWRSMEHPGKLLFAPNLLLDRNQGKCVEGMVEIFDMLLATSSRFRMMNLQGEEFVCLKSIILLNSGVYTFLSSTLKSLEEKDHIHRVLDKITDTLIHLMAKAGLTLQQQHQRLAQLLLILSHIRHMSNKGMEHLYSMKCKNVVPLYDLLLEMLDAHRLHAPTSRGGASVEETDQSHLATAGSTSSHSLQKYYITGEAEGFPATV

Experiment [5] can be described thus: qHTS assay to identify small molecule HDAC inhibitors (AID 1259364).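 Further: wild-type HCT-116 cells with endogenous class I/II HDAC activity; top concentration of the series differs between compounds; nearly all actives have a fitted effect of over 45% in size.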 A digest of the protocol: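 After a 2 hr compound incubation (37C, 5% CO2), HCT-116 cells seeded at 1,500/well the day before received HDAC-Glo reagent; signal read as luminescence after 30 min at room temperature.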
Experiment [6] can be described thus: qHTS assay to identify small molecule HDAC inhibitors - cell viability counter screen (AID 1259365). Further: nearly all actives have a fitted effect of over 50% in size. Further: potency means the concentration at half of the fitted maximal effect. In a few lines: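 Wild-type HCT-116 cells, 1,500/well, cultured overnight, then compound-treated 2 h at 37 C. Viability measured as ATP luminescence with CellTiter-Glo after 30 min at room temperature.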
Experiment [7] can be described thus: qHTS assay to identify small molecule agonists of the sonic hedgehog signaling (Shh) pathway - cell viability counter screen (AID 1259366). Further: nearly all actives have a fitted effect of over 50% in size. Further: potency means the concentration at half of the fitted maximal effect. A digest of the protocol:
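NIH/3T3-derived Gli1-Luc reporter cells, 2,000 per well, received compound after 4 h and were treated about 23 h at 37C. Viability measured in the same wells by CellTiter-Fluor fluorescence after 1 h.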

Experiment [8] is described as follows: qHTS assay to identify small molecule agonists of the sonic hedgehog signaling (Shh) pathway (AID 1259368; calls by dose curve;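 further: NIH/3T3-derived 3T3Gli1-Luc cells carrying a stable Gli1-driven firefly luciferase reporter; series mostly up to about 92 µM; nearly all actives have a fitted effect of over 15% in size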). A digest of the protocol: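 Stable NIH/3T3 Gli1-Luc reporter clone; 24 hr cpd exposure after a 4 hr settling period; luminescence endpoint.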
Experiment [9] has as its target Estrogen receptor beta (Homo sapiens) (UniProt Q92731). In words: qHTS assay to identify small molecule agonists of the estrogen receptor beta (ER-beta) signaling pathway (AID 1259377; active means well fitted activation curve with a large enough effect in the signal ratio in the repeat runs, not every such curve was filed as active; the % refers to the signal ratio). In a few lines: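 ER-beta-UAS-bla HEK293T cells in medium with 2% charcoal-stripped FBS were exposed to compounds for 16 h at 37C. Beta-lactamase reporter activity was read as fluorescence after 2 h with LiveBLAzer B/G FRET substrate at room temperature.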

For experiment [10] the target is unchanged. In words: qHTS assay to identify small molecule antagonists of the estrogen receptor beta (ER-beta) signaling pathway (AID 1259378; active means well fitted inhibition curve with a large enough effect in the signal ratio in the repeat runs, not every such curve was filed as active; the % refers to the signal ratio; further: potency means the concentration at half of the fitted maximal effect). In a few lines:
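ER-beta-UAS-bla HEK293T cells in 2% charcoal-stripped FBS medium treated with compound plus 1nM final 17-beta-estradiol for 16 hr at 37C. Beta-lactamase reporter read by FRET substrate fluorescence after 2 hours at room temperature.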

Experiment [11] is described as follows: qHTS assay to identify small molecule agonists of the androgen receptor (AR) signaling pathway in the presence of an antagonist - cell viability counter screen (AID 1259379). Further: nearly all actives have a fitted effect of over 25% in size. Further: potency means the concentration at half of the fitted maximal effect. In a few lines: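 Counter screen for cell viability run in parallel with the AR agonist-mode luciferase assay. MDA-kb2 cells were co-treated with nilutamide (3.0uM final) and compounds, then incubated 16 hr at 37C, and CellTiter-Fluor fluorescence was measured.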

Experiment [12] in a line: qHTS assay to identify small molecule agonists of the estrogen receptor beta (ER-beta) signaling pathway - cell viability counter screen (AID 1259380). Further: nearly all actives have a fitted effect of over 30% in size. Further: potency means the concentration at half of the fitted maximal effect. A digest of the protocol:
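In this qHTS counter screen, HEK293T cells carrying an ER-beta/UAS beta-lactamase reporter, grown in 2% charcoal-stripped FBS, received compound for 16 hr; ATP-based CellTiter-Glo luminescence was then read after 30 min at room temperature.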

Experiment [13] in a line: qHTS assay to identify small molecule antagonists of the estrogen receptor beta (ER-beta) signaling pathway - cell viability counter screen (AID 1259382). Further: nearly all actives have a fitted effect of over 55% in size. Further: potency means the concentration at half of the fitted maximal effect. A digest of the protocol: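 HEK293T ER-beta-UAS-bla, 2% charcoal-stripped FBS; compounds + 1nM E2 16 hr 37C; CellTiter-Glo luminescence, 30 min RT.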
Experiment [14] addresses Estrogen receptor (Homo sapiens) (UniProt P03372). In words: qHTS assay to identify small molecule agonists of the estrogen receptor alpha (ER-alpha) signaling pathway in the presence of an antagonist (AID 1259383; calls by dose curve; further: top concentration of the series differs between compounds; nearly all actives have a fitted effect of over 15% in size). A digest of the protocol: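 ER-alpha agonism measured under antagonist challenge: 10.0nM ICI-182,780 (final) plus compound, 15 concentrations, 22hr, VM7Luc4E2 ERE-luciferase cells. Read by luminescence.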

Experiment [15] is described as follows: qHTS assay to identify small molecule agonists or antagonists of the thyroid stimulating hormone receptor (TSHR) signaling pathway - wild type cell line counter screen (AID 1259384; calls by dose curve). A digest of the protocol: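 Wild-type Hek293 cells, 800/well, 18 h at 37C, then compound with Ro20-1724 for 30 min RT. cAMP by HTRF (cAMP-d2/anti-cAMP cryptate), 1 h RT, fluorescence read. 15 concentrations, triplicates.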

For experiment [16], the target named is Thyrotropin receptor (Homo sapiens) (UniProt P16473). In words: qHTS assay to identify small molecule antagonists of the thyroid stimulating hormone receptor (TSHR) signaling pathway (AID 1259385; calls by dose curve; further: nearly all actives have a fitted effect of over 20% in size; further: potency means the concentration at half of the fitted maximal effect). In a few lines:
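TSHR-HEK293 cells (800/well) plated 18 h, then compounds with Ro20-1724 and TSH at 1.5 ng/mL final, 30 min at room temperature. cAMP quantified by HTRF (cAMP-d2/anti-cAMP-cryptate, 1 h); 15 concentrations in triplicate.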

Experiment [17] in a line: qHTS assay to identify small molecule antagonists of the sonic hedgehog signaling (Shh) pathway - cell viability counter screen (AID 1259367). Further: nearly all actives have a fitted effect of over 55% in size. Further: potency means the concentration at half of the fitted maximal effect. In a few lines: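 Tox21 library chemicals were tested on a Gli1-Luc NIH/3T3 clone (2,000 cells/well) stimulated by conditioned medium; viability was quantified as fluorescence from CellTiter-Fluor reagent added at 23 hr.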
Experiment [18] can be described thus: qHTS assay to identify small molecule agonists of the estrogen receptor alpha (ER-alpha) signaling pathway in the presence of an antagonist - cell viability counter screen (AID 1259386). Further: nearly all actives have a fitted effect of over 30% in size. Further: potency means the concentration at half of the fitted maximal effect. In a few lines: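 Steps: 5-day stripped-FBS culture; seed and incubate 24hr; add ICI-182,780 (10.0nM final); pin 15-point compound titration; incubate 22hr at 37C; add CellTiter-Fluor at 21hr; read fluorescence.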

Experiment [19] in a line: qHTS assay to identify small molecule antagonists of the sonic hedgehog signaling (Shh) pathway (AID 1259369; calls by dose curve; further: nearly all actives have a fitted effect of over 45% in size; further: potency means the concentration at half of the fitted maximal effect). A digest of the protocol:
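Gli1 transcriptional reporter (firefly Luc) in NIH/3T3 background, conditioned-medium activated. 24hr exposure, luminescence endpoint.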

Experiment [20] has as its target Androgen receptor (Homo sapiens) (UniProt P10275). Briefly: qHTS assay to identify small molecule agonists of the androgen receptor (AR) signaling pathway in the presence of an antagonist (AID 1259381; calls by dose curve; further: nearly all actives have a fitted effect of over 15% in size). In a few lines: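 AR antagonist background: nilutamide 3.0uM final. Cell line: MDA-kb2, MMTV-driven luciferase, responsive to both AR and GR. Exposure 16hr, 37C, no CO2; ONE-Glo luminescence.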

Androgen receptor (Homo sapiens), sequence (P10275 whole entry, looked up): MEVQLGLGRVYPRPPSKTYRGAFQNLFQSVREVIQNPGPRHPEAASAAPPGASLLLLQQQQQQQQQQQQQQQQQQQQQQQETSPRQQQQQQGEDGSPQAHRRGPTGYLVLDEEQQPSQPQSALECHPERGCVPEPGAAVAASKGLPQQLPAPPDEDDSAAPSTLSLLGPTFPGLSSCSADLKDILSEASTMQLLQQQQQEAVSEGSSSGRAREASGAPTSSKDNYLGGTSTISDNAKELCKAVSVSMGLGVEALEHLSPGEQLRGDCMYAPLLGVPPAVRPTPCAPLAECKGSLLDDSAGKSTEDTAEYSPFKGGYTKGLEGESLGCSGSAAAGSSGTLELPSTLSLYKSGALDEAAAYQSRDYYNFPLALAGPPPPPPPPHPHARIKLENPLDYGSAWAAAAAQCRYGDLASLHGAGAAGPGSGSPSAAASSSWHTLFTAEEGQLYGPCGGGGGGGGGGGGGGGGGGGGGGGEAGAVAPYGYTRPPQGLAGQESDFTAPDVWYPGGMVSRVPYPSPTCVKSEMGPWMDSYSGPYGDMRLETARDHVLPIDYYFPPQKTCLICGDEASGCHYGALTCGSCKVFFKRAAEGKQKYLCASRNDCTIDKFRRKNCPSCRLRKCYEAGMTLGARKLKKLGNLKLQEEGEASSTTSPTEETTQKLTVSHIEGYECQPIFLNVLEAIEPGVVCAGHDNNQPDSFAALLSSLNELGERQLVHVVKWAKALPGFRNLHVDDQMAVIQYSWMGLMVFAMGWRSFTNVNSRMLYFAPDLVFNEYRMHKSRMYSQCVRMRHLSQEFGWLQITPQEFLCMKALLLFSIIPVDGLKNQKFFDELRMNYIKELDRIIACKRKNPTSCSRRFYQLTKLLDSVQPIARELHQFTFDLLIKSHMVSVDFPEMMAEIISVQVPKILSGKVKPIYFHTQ
Thyrotropin receptor (Homo sapiens), sequence (P16473 whole entry, looked up): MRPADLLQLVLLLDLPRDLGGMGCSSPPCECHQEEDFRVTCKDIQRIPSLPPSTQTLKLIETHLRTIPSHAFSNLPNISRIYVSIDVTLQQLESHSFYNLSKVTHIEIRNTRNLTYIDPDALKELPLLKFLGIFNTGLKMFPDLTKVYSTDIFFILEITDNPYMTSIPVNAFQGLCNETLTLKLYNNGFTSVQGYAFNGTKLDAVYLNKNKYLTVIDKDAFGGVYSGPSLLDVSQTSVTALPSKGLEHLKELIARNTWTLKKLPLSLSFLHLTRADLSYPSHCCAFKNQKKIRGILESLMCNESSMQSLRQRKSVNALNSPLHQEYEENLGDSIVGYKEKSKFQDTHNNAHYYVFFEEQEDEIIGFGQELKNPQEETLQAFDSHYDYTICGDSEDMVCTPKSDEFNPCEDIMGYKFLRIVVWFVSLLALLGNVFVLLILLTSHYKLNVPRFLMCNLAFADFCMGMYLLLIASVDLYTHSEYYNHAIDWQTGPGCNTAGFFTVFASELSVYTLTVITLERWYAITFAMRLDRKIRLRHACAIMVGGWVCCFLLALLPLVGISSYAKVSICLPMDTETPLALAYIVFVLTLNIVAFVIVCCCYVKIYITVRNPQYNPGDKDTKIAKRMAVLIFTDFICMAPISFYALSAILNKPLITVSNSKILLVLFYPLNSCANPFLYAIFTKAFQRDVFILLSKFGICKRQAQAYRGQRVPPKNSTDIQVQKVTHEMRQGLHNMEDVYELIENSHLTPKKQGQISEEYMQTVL
Estrogen receptor beta (Homo sapiens), sequence (Q92731 whole entry, looked up): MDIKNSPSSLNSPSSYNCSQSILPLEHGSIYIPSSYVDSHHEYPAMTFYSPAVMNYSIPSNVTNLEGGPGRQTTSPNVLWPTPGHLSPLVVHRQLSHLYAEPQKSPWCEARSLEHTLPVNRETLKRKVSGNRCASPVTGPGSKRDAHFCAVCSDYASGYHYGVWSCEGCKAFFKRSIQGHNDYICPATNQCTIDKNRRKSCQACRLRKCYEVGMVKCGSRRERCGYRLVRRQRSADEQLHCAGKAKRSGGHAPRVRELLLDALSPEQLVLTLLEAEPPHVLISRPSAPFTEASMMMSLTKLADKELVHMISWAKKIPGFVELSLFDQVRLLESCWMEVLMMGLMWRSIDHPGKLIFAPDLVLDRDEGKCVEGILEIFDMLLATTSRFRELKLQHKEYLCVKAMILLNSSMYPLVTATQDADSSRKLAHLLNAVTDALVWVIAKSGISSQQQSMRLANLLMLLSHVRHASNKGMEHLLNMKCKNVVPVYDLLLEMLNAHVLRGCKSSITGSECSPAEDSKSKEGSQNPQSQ

On to `CCCCCCCc1ccc(O)cc1`, for which the Potency entry in [1], in experiment [2], in [4], in experiment [5], in [6] and in experiment [7] was “inactive” throughout. The Potency result in experiment [8], in experiment [9], in [11], in experiment [14], in [15] and in experiment [16] was “inactive” in each case. Further, the Potency in experiment [3] was 27.3 µM (active); in experiment [10], 54.5 µM (active); in [12], 54.5 µM (active); in [13], 48.6 µM (active).

Turning to `CC(C)NCC(O)c1ccccc1Cl` (stereo unspecified), the Potency entry in [1], in [2], in experiment [3], in experiment [4], in experiment [5] and in [6] was “inactive” each time. For the same compound, the Potency entry in experiment [7], in [17], in [8], in experiment [11], in [12] and in [13] was “inactive” throughout. The Potency entry in experiment [14] and in experiment [18] was “inactive” throughout.

In the case of `O=c1[nH]c2cc(Cl)ccc2n1C1CCNCC1`, the Potency result in [1], in experiment [2], in experiment [3], in [4], in experiment [5] and in experiment [6] was “inactive” each time. For the same compound, the Potency entry in [17], in [11], in [12], in experiment [13], in [14] and in experiment [15] was “inactive” each time. Moreover, the Potency result in experiment [16] and in experiment [18] was “inactive” each time.

Regarding `CC(Cc1ccccc1)N(C)Cc1ccco1` (stereo unspecified), the Potency result in experiment [1], in [2], in experiment [3], in experiment [5], in [6] and in [7] was “inactive” in each case. In addition, the Potency entry in experiment [17], in experiment [8], in experiment [19], in experiment [12], in [13] and in experiment [14] was “inactive” throughout. For the same compound, the Potency entry in [15], in experiment [16] and in experiment [18] was “inactive” each time.

Turning to `Cc1ccc([N+](=O)[O-])[c]2c1[O][Hg]2`, the Potency is 9.44 µM (active) in [1]; 6.68 µM (active) in experiment [2]; 2.37 µM (active) in experiment [3]; 7.5 µM (active) in experiment [4]; 29.8 µM (active) in [6]; 2.66 µM (active) in experiment [7]. In addition, the Potency in [17] is 3.35 µM (active); in experiment [19] it was 0.266 µM (active); in [11] it was 13.3 µM (active); in experiment [12] it was 4.22 µM (active); in experiment [13], 5.31 µM (active); in [16], 21.1 µM (active). Besides, the Potency in experiment [18] is 29.8 µM (active). Besides, the Potency result in experiment [8], in experiment [9], in [20], in [14] and in [15] was “inactive” in each case.

Regarding `O=NN(CCO)CCO`, the Potency result in experiment [1], in experiment [2], in experiment [3], in experiment [4], in experiment [5] and in experiment [6] was “inactive” each time. Besides, the Potency result in experiment [7], in experiment [17], in [8], in experiment [19], in experiment [9] and in [10] was “inactive” each time. For the same compound, the Potency result in [11], in experiment [12], in [13], in experiment [14], in experiment [15] and in experiment [16] was “inactive” each time. Further, the Potency result in [18] was “inactive”.

For the compound `COc1cnc(OC)n2nc(NS(=O)(=O)c3c(OCC(F)F)cccc3C(F)(F)F)nc12`, the Potency entry in experiment [1], in experiment [2], in experiment [4], in experiment [5], in experiment [6] and in experiment [7] was “inactive” in each case. The Potency entry in experiment [17], in experiment [8], in [19], in [9], in [10] and in experiment [11] was “inactive” throughout. Also, the Potency result in experiment [12], in experiment [13], in experiment [14], in [15], in experiment [16] and in experiment [18] was “inactive” each time.

Regarding `O=C(NC(=O)c1ccccc1Cl)Nc1ccc(OC(F)(F)F)cc1`, the Potency entry in [1], in experiment [2], in experiment [3], in [6], in experiment [7] and in experiment [17] was “inactive” in each case. Moreover, the Potency entry in experiment [8], in experiment [19], in experiment [9], in [10], in experiment [11] and in [12] was “inactive” each time. In addition, the Potency result in experiment [20], in experiment [13], in experiment [15], in [16] and in [18] was “inactive” in each case.

The values are drawn from PubChem BioAssay (Tox21).
